According to PubChem BioAssay AID1159580 (chemical genetic matrix, 2015):
Hit rate of the full screen: of about 5,500 compounds, about 2,000 (36%) were called active. Inconclusive results (about 18%) are left out. No stated cut-off is given here; in the data, active means normalized growth mostly below about 0.91 (no sharp cut-off); inconclusive means no clear call, values can overlap the other calls; inactive means mostly above about 0.92. The list shows a part of the results.

Test: chemical genetic growth profiling, strain panel (AID 1159580);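 further: tested at 20 µM; growth read once vehicle control cultures reached saturation at 30 °C; 1 = growth at the plate median or of vehicle wells; lower values mean less growth of the strain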
Settings: S. cerevisiae deletion strains, growth OD

Measured: normalized growth

N#Cc1c(Br)cnn1Cc1cc(C(F)(F)F)cc(C(F)(F)F)c1
inactive: locus YAR019C, strain CDC15, active compounds read low 0.997 | locus YBL105C, strain PKC1, active compounds read low 1 | locus YBR135W, strain CKS1, active compounds read low 1.01 | locus YBR136W, strain MEC1, active compounds read low 0.995 | locus YBR160W, strain CDC28, active compounds read low 0.999 | locus YDL017W, strain CDC7, active compounds read low 0.995 | locus YDL028C, strain MPS1, active compounds read low 1 | locus YDL101C, strain DUN1, active compounds read low 0.988 | locus YDL108W, strain KIN28, active compounds read low 0.997 | locus YDL132W, strain cdc53, active compounds read low 0.999 | locus YDL214C, strain PRR2, active compounds read low 0.863 | locus YDR052C, strain DBF4, active compounds read low 0.993 | locus YDR054C, strain cdc34, active compounds read low 0.989 | locus YDR226W, strain ADK1, active compounds read low 1 | locus YDR477W, strain SNF1, active compounds read low 0.939 | locus YER123W, strain YCK3, active compounds read low 0.842 | locus YER133W, strain GLC7, active compounds read low 0.919 | locus YFL009W, strain cdc4, active compounds read low 0.993 | locus YFL029C, strain CAK1, active compounds read low 0.998 | locus YFR003C, strain YPI1, active compounds read low 1 | locus YFR019W, strain FAB1, active compounds read low 0.936 | locus YFR028C, strain CDC14, active compounds read low 1 | locus YGR040W, strain KSS1, active compounds read low 0.925 | locus YGR052W, strain FMP48, active compounds read low 0.946 | locus YGR092W, strain DBF2, active compounds read low 0.919 | locus YHR030C, strain SLT2, active compounds read low 0.933 | locus YHR079C, strain IRE1, active compounds read low 0.93 | locus YHR082C, strain KSP1, active compounds read low 0.907 | locus YHR205W, strain SCH9, active compounds read low 0.817 | locus YIL147C, strain SLN1, active compounds read low 0.99 | locus YJL095W, strain BCK1, active compounds read low 0.941 | locus YJL128C, strain PBS2, active compounds read low 0.887 | locus YJL157C, strain FAR1, active compounds read low 0.909 | locus YJR016C, strain ILV3, active compounds read low 0.989 | locus YJR066W, strain TOR1 (second series), active compounds read low 0.919 | locus YJR066W, strain TOR1, active compounds read low 0.952 | locus YKL048C, strain ELM1, active compounds read low 0.957 | locus YKL067W, strain YNK1, active compounds read low 0.895 | locus YKL101W, strain HSL1, active compounds read low 0.878 | locus YKL193C, strain SDS22, active compounds read low 0.996 | locus YKL203C, strain TOR2, active compounds read low 1 | locus YLR133W, strain CKI1, active compounds read low 0.926 | locus YLR403W, strain SFP1, active compounds read low 0.933 | locus YML070W, strain DAK1, active compounds read low 0.884 | locus YMR001C, strain CDC5, active compounds read low 0.997 | locus YMR205C, strain PFK2 (second series), active compounds read low 0.907 | locus YMR277W, strain FCP1, active compounds read low 1 | locus YNL006W, strain LST8, active compounds read low 0.997 | locus YNL020C, strain ARK1, active compounds read low 0.888 | locus YNL161W, strain CBK1, active compounds read low 0.994 | locus YNL183C, strain NPR1, active compounds read low 0.931 | locus YNL207W, strain RIO2, active compounds read low 0.99 | locus YNL222W, strain SSU72, active compounds read low 0.996 | locus YNL307C, strain MCK1 (second series), active compounds read low 0.903 | locus YOL078W, strain AVO1, active compounds read low 0.999 | locus YOL136C, strain PFK27, active compounds read low 0.859 | locus YOR061W, strain CKA2, active compounds read low 0.867 | locus YOR119C, strain RIO1, active compounds read low 0.974 | locus YOR231W, strain MKK1, active compounds read low 0.903 | locus YOR329C, strain SCD5, active compounds read low 0.991 | locus YPL031C, strain PHO85, active compounds read low 0.922 | locus YPL153C, strain RAD53, active compounds read low 0.928 | locus YPL204W, strain HRR25, active compounds read low 0.943 | locus YPL209C, strain IPL1, active compounds read low 1 | locus YPL256C, strain CLN2, active compounds read low 0.876 | locus YPR025C, strain CCL1, active compounds read low 0.999 | locus YPR106W, strain ISR1, active compounds read low 0.983 | locus YPR111W, strain DBF20, active compounds read low 0.959 | strain NNK1, active compounds read low 0.956 | strain TSCII, active compounds read low 0.998
active: locus YLR113W, strain HOG1, active compounds read low 0.761
